Common to all, as to assay: NCI-60 one-dose screen, 48 h (100 = growth as untreated, 0 = no growth, -100 = all killed)
For one test, the system named is HCT-15 colon. To be noted: 10 µM unless noted.
The next test has as its system HT29 colon. To be noted: 10 µM unless noted.
The test system of a further test is SNB-75 CNS. To be noted: 10 µM unless noted.
A further test relates to SNB-19 CNS. The following applies: 10 µM unless noted.
In the next test the test system is U251 CNS. The following applies: 10 µM unless noted.
The subject of the next test is PC-3 prostate. The following applies: 10 µM unless noted.
A further test has as its system SK-MEL-5 melanoma. To be noted: 10 µM unless noted.
The next test relates to UACC-62 melanoma. The following applies: 10 µM unless noted.
Another test relates to LOX IMVI melanoma. The following applies: 10 µM unless noted.
Another test has as its system SK-MEL-28 melanoma. To be noted: 10 µM unless noted.
The test system of a further test is SK-MEL-2 melanoma. To be noted: 10 µM.
A further test has as its system EKVX NSCLC. The following applies: 10 µM unless noted.
A further test concerns SN12C renal. To be noted: 10 µM unless noted.
The next test relates to UO-31 renal. The following applies: 10 µM unless noted.
In a further test the test system is TK-10 renal. To be noted: 10 µM unless noted.
A further test concerns ACHN renal. The following applies: 10 µM unless noted.
The test system of another test is CAKI-1 renal. The following applies: 10 µM unless noted.
For a further test, the system named is CCRF-CEM leukemia. To be noted: 10 µM unless noted.
The subject of another test is MOLT-4 leukemia. The following applies: 10 µM unless noted.
The next test has as its system A498 renal. To be noted: 10 µM unless noted.

The panel holds about 83,000 compounds, 20% with a hit somewhere; the sample as a whole holds those more often.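 The endpoint reported here, percent growth, reads 100 for growth as untreated, 0 for no net growth and -100 for all cells dead.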 Unmarked numbers belong to inactive results. Activity calls are given as the source filed them. Rule for the calls: active = growth percent below 10; inactive = the rest.

As for `Nc1c(C(=O)c2ccccc2)sc2nc(-c3cccs3)ccc12`, the growth is 24.7% in the test on HCT-15 colon; 5.02% (active) in the test with HT29 colon; 32.4% in the test on SNB-75 CNS; 36.1% in the test with SNB-19 CNS; 17.6% with U251 CNS; 23% in the test on PC-3 prostate. Besides, the growth in the test with SK-MEL-5 melanoma was 17.5%; in the test with UACC-62 melanoma, 11.8%; in the test with LOX IMVI melanoma it was 44.8%; with SK-MEL-28 melanoma, 72.6%; in the test with SK-MEL-2 melanoma it was 44.2%; in the test with EKVX NSCLC, 60.8%. For the same compound, the growth in the test with SN12C renal was 44.9%; in the test on UO-31 renal, 48.7%; in the test with TK-10 renal it was 56.7%; with ACHN renal, 54.3%; in the test on CAKI-1 renal, 38.5%; with CCRF-CEM leukemia, 19.1%. Moreover, in the test on MOLT-4 leukemia, the growth was 28.1%.
With `CCCCCCCC(=O)SCC/C=C/[C@@H]1CC(=O)NCc2nc(co2)C2=N[C@@](C)(CS2)C(=O)N[C@@H](C(C)C)C(=O)O1`, the growth in the test with HCT-15 colon is 0.603% (active); with HT29 colon it was 2.22% (active); in the test on SNB-75 CNS, 26.1%; in the test with SNB-19 CNS, 9.15% (active); with U251 CNS, -61.2% (active); in the test on PC-3 prostate, 9.75% (active). In addition, the growth with SK-MEL-5 melanoma is -93.5% (active); with UACC-62 melanoma it was -68% (active); in the test on LOX IMVI melanoma, -97.2% (active); with SK-MEL-28 melanoma, -37.2% (active); in the test on SK-MEL-2 melanoma, -3.78% (active); with EKVX NSCLC, 16.2%. Further, the growth in the test with SN12C renal was 12.6%; with UO-31 renal it was -13.5% (active); in the test on TK-10 renal it was -18.6% (active); in the test with ACHN renal, -27.5% (active); in the test on CAKI-1 renal, -50.8% (active); with CCRF-CEM leukemia, 19.3%. Also, in the test with MOLT-4 leukemia, the growth was 3.84% (active).
Consider `c1cc[n+](Cc2c3ccccc3cc3c2ccc2ccccc23)cc1`, for which the growth is 91.5% in the test on HCT-15 colon; 25.6% with HT29 colon; 29.6% with SNB-75 CNS; 6.26% (active) with SNB-19 CNS; 6.64% (active) in the test on U251 CNS; 42% with PC-3 prostate. Also, the growth is -60.1% (active) with SK-MEL-5 melanoma; 11.2% with UACC-62 melanoma; 48.8% in the test with LOX IMVI melanoma; -2.27% (active) in the test with SK-MEL-28 melanoma; 25% with SK-MEL-2 melanoma; 58.3% in the test on EKVX NSCLC. In addition, the growth in the test on SN12C renal is 0.929% (active); in the test on UO-31 renal it was 81.9%; in the test on TK-10 renal, 78.1%; with ACHN renal, 103%; in the test with A498 renal it was 80.2%; with CCRF-CEM leukemia, 55.5%. Moreover, the growth in the test with MOLT-4 leukemia is 25.6%.
Consider `NC1=Nc2ccccc2N(O)N1`, for which the growth in the test on HCT-15 colon was 105%; in the test with HT29 colon, 90.6%; with SNB-75 CNS it was 78.5%; with SNB-19 CNS, 108%; in the test on U251 CNS, 98.6%; in the test with PC-3 prostate it was 95.1%. Further, the growth was 105% with SK-MEL-5 melanoma; 102% with UACC-62 melanoma; 96.8% in the test on LOX IMVI melanoma; 100% in the test with SK-MEL-28 melanoma; 89.2% in the test with SK-MEL-2 melanoma; 95.4% in the test on EKVX NSCLC. The growth in the test with SN12C renal is 99.1%; in the test with UO-31 renal, 88.4%; in the test on TK-10 renal, 94.7%; with ACHN renal, 100%; in the test on CAKI-1 renal, 91.8%; with CCRF-CEM leukemia, 105%. In addition, the growth in the test on MOLT-4 leukemia was 99.4%.
Turning to `CC12O[C@H](C[C@@H](OC(=O)CCC(=O)O)[C@H]1O)n1c3ccccc3c3c4c(c5c6ccccc6n2c5c31)C(=O)NC4=O`, the growth is 15% in the test with HCT-15 colon; 21.2% in the test with HT29 colon; -8.7% (active) in the test on SNB-75 CNS; 43.2% with SNB-19 CNS; 50.6% with U251 CNS; 48% in the test on PC-3 prostate. Further, the growth with SK-MEL-5 melanoma was -19% (active); in the test on UACC-62 melanoma, -6.1% (active); in the test on LOX IMVI melanoma, 15.9%; with SK-MEL-28 melanoma, 33.8%; in the test on SK-MEL-2 melanoma it was 23.3%; in the test with EKVX NSCLC, 42.9%. Besides, the growth is 38.9% with SN12C renal; -15.9% (active) with UO-31 renal; 2.26% (active) in the test with TK-10 renal; 19.4% in the test on ACHN renal; -30.6% (active) in the test on A498 renal; 7.97% (active) with CCRF-CEM leukemia. Also, the growth with MOLT-4 leukemia is 5.17% (active).
As to `COC(=O)[C@]12CC[C@@H](C)[C@H](C)[C@@H]1C1=CC[C@@H]3[C@@]4(C)C(C=O)=C[C@@](C)(COS(C)(=O)=O)C4=CC[C@@]3(C)[C@]1(C)CC2`, the growth in the test on HCT-15 colon is -80.5% (active); in the test with HT29 colon, -63.2% (active); in the test with SNB-75 CNS, -25.1% (active); with SNB-19 CNS, -5.33% (active); with U251 CNS, -93.6% (active); in the test with PC-3 prostate it was -19.9% (active). For the same compound, the growth with SK-MEL-5 melanoma is -98.2% (active); in the test with UACC-62 melanoma it was -73.4% (active); with LOX IMVI melanoma, -98.7% (active); with SK-MEL-28 melanoma, -72.3% (active); with SK-MEL-2 melanoma, -40.3% (active); in the test with EKVX NSCLC, -39.2% (active). Besides, the growth was -37.8% (active) in the test on SN12C renal; -93.8% (active) with UO-31 renal; -54.7% (active) with TK-10 renal; -82.8% (active) in the test on ACHN renal; -43.9% (active) in the test on CAKI-1 renal; -1.17% (active) in the test with CCRF-CEM leukemia. The growth with MOLT-4 leukemia was 0.901% (active).
For `COc1ccc2c(CCCC(c3ccccc3)c3ccccc3)c3[n+](cc2c1OC)CCc1cc2c(cc1-3)OCO2`, the growth with HCT-15 colon was 13.2%; in the test on HT29 colon it was -2.94% (active); in the test on SNB-75 CNS it was -19.1% (active); in the test with SNB-19 CNS it was -16.4% (active); in the test on U251 CNS, -76.2% (active); with PC-3 prostate, -68.8% (active). Also, the growth is -100% (active) with SK-MEL-5 melanoma; -71.7% (active) with UACC-62 melanoma; -100% (active) in the test with LOX IMVI melanoma; -78.7% (active) in the test on SK-MEL-28 melanoma; -52.4% (active) with SK-MEL-2 melanoma; 14.9% in the test with EKVX NSCLC. The growth in the test with SN12C renal is -65.6% (active); in the test on UO-31 renal, 5.46% (active); in the test on TK-10 renal it was -30.7% (active); with ACHN renal it was 11.6%; with CAKI-1 renal, 57.7%; in the test with CCRF-CEM leukemia it was 5.53% (active). For the same compound, the growth in the test on MOLT-4 leukemia is -20.5% (active).
Take `COc1ccc(C2CC(=O)c3c(O)c(OC)c(OC)c(OC)c3O2)c(O)c1` (configuration not stated): the growth was 10.3% with HCT-15 colon; 65.3% in the test on HT29 colon; 38.1% in the test with SNB-75 CNS; 35.6% in the test with SNB-19 CNS; 24.3% in the test with U251 CNS; 29% in the test with PC-3 prostate. In addition, the growth in the test on SK-MEL-5 melanoma is 20%; in the test with UACC-62 melanoma, 37%; with LOX IMVI melanoma, 44.2%; with SK-MEL-28 melanoma, 61.2%; in the test on SK-MEL-2 melanoma, 52%; with EKVX NSCLC, 48.4%. The growth in the test on SN12C renal was 47.4%; with UO-31 renal, 54.2%; in the test on TK-10 renal, 73.1%; with ACHN renal, 44.3%; in the test with CAKI-1 renal, 41.1%; in the test with CCRF-CEM leukemia, 25.5%. Besides, in the test on MOLT-4 leukemia, the growth was 22.6%.
